# Assay outcomes (PubChem BioAssay)
# NS1 function inh = influenza NS1 inhibition. Potency, µM (doses to about 46.1 µM), for inactives: at the top dose activity, positive = more growth. 0.4% of 270,000 active; calls by dose curve; further: actives are rising curves; nearly all actives have a fitted effect of over 50% in size
#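 Compounds were scored for reversing the slow growth caused by influenza A NS1 in S. cerevisiae, measured by optical density at 600 nm. Assay medium contained 2% galactose at pH 6.0; NS1-free yeast of the same strain were the positive control.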
# AMA1-RON2 inh = AMA1-RON2 (P. falciparum) interaction inhibition; 0.2% of 360,000 active; Potency, µM (series often up to 58.2 µM), for inactives: top-dose activity change, negative = inhibition, usual class: inhibitors; AID 720542; AlphaScreen AMA1-biotinylated RON2 peptide binding;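 further: 0% = vehicle wells and -100% = peptide control; nearly all actives have a fitted effect of over 45% in size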
#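 AMA1 (3D7) with his tag at 25 nM final met compounds first, then biotinylated RON2 peptide at 25 nM; detection used donor plus acceptor beads, 10 µg/mL apiece, read by AlphaScreen after 30 min at room temperature.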
# Pf growth 96h = P. falciparum growth inhibition at 96 hour, primary screen for plastid delayed-death inhibitors; AID 504834; P. falciparum luciferase reporter growth, 96 h; Potency, µM (top dose mostly 28.7 µM), without a hit: at the highest dose activity change, negative = inhibition, hits mostly inhibitors; 6.9% of 320,000 active; further: on the % scale 0 is the no-effect control and ±100 the full control effect
#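 Cell-based qHTS: luciferase-tagged P. falciparum in erythrocytes (2% hematocrit, 0.05% parasitemia final) incubated with compounds for 96 hours, 37 C, 5% CO2; luciferase detection reagent then added and luminescence measured.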
# Pf growth 48h = P. falciparum growth inhibition at 48 hours (one generation); P. falciparum luciferase growth in erythrocytes, 48 h; Potency, µM (doses to about 28.7 µM), for inactives: at the top dose activity change, negative = inhibition, actives largely listed as inhibitors; 5.9% of 310,000 active; further: on the % scale 0 is the no-effect control and ±100 the full control effect
#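 Here the parasites carry a stable luciferase gene and grow inside erythrocytes in Albumax-based RPMI medium with compound for one erythrocytic cycle. Activity is scored as loss of luminescent signal.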
# Sm TGR block = inhibitors of Schistosoma mansoni thioredoxin glutathione reductase | Q962Y6 | purified TGR, DTNB reduction, TNB absorbance 405 nm | Potency, µM (titrated, usually from 114 µM), inactives show at the highest dose activity change, negative = inhibition, hits mostly inhibitors | 3% of 360,000 active | AID 485364; further: on the % scale 0 is the no-effect control and ±100 the full control effect; nearly all actives have a fitted effect of over 60% in size
#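 Kinetic colorimetric format: TGR-catalysed, NADPH-driven DTNB reduction monitored via TNB absorbance. Enzyme dispensed at 20 nM; compound exposure 15 min at room temperature before reaction start.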
# * hit, by the source's call; u = inconclusive; x = not tested or not shown; [ ] = dose if it differs, or a comment. Only some compounds are listed: those with a hit (about 11% of all), similar ones and a draw of the others. Unless noted, the call rests on the fitted dose curve; in most records, active means well fitted curve in the direction sought with a large enough effect; inconclusive means small, poorly fitted or top-dose-only effect, or another doubt; inactive means no such curve, though single readings can be large; an effect the other way counts as inactive or inconclusive. Potency means the concentration at half of the fitted maximal effect.
SMILES,NS1 function inh,AMA1-RON2 inh,Pf growth 96h,Pf growth 48h,Sm TGR block
COc1ccc(S(=O)(=O)Cc2ccc(C(=O)N3CCOCC3)o2)cc1,-1%,13%,u,6%,28µM*
CCOc1ccc(NC(=O)c2oc3ccccc3c2NC(=O)Cc2cccc(C)c2)cc1,x,x,x,x,-8%
O=C(C1CCCN(S(=O)(=O)c2cccc3cccnc23)C1)N1CCN(c2ccccc2F)CC1 (centres undefined),-57%,4%,15µM*,x,9%
C[C@@H]1CN([C@H](C)CO)C(=O)CCCn2cc(nn2)CO[C@H]1CN(C)C(=O)Nc1ccc(C(C)(C)C)cc1,x,0%,x,x,x
O=C(c1c(F)cccc1F)N(C1CCCCC1)C1CCCCC1,-38%,1%,-15%,10µM*,12%
COc1cc(C2C=C(C34CC5CC(CC(C5)C3)C4)NC(=S)N2)cc(OC)c1OC (centres undefined),7%,48%,1µM*,x,5%
CC(C)CCn1c(=O)c2ccccc2n2c(CN3CCCC3)nnc12,x,64%,-9%,0%,6%
CC#CCCC(=O)N1C=Cc2ccccc2C1C#N (centres undefined),-3%,-3%,0%,2.3µM*,u
Cc1[nH]c2ccccc2c1C(=O)C(=O)NCc1cccs1,x,4%,31%,6%,2%
Cc1ccc(-c2nc(S(=O)(=O)c3ccc(C)cc3)c(N3CCCCC3)o2)cc1,x,x,x,x,8.9µM*
CCn1ncc(CN2CCN(Cc3cccc(OC)c3)C(CCO)C2)c1C (centres undefined),0%,4%,7.4µM*,0%,-24%
CC[C@H]1c2[nH]c3ccccc3c2C[C@H]2C(=O)N(c3ccc(F)cc3)C(=O)N21,x,-2%,u,u,0%
O=C(Cn1nc(CNc2ccc(Cl)cc2)[n+]2c1CCCCC2)c1ccccc1,3%,3%,u,0.93µM*,-2%
Cc1ccc(CNC(=S)NC2CCCCC2)cc1,-58%,16%,u,-13%,-27%
Cc1cc(Cl)ccc1OC(C)C(=O)Nc1ccccc1N1CCOCC1 (centres undefined),-47%,-1%,x,7.4µM*,4%
CCCNC(=O)C1(CC2CC(c3ccccc3)=NO2)CCNCC1 (centres undefined),x,2%,x,x,x
Cc1ccc(Nc2nc(N3CCOCC3)nc(N3CCOCC3)n2)cc1,-29%,11%,u,u,7%
Cc1cc(OC(C)C(=O)Nc2ccncc2)ccc1Cl (centres undefined),-45%,1%,9.3µM*,u,-20%
COc1ccc(-n2cc(CNCCc3cnc[nH]3)c(-c3cccc(F)c3)n2)cc1,-71%,30%,u,1.7µM*,17%[57.1 µM]
O=C(CSc1ncc2c(n1)-c1ccccc1N(Cc1ccc(F)cc1)S2(=O)=O)NCCc1ccccc1,x,x,x,x,2%
Cc1cc(C(=O)N/N=C/c2ccc([N+](=O)[O-])s2)n[nH]1,-38%,23%,2.1µM*,u,0%
CCN(c1ccccc1)S(=O)(=O)c1ccc(Cl)c(C(=O)N2CCCC2)c1,x,-5%,u,-11%,-5%
CC(=O)NC(C)c1nc2ccccc2n1Cc1ccccc1Cl (centres undefined),x,x,x,x,-2%
O=C(COc1ccccc1Cl)Nc1ccccc1C(=O)Nc1cccc(C(=O)O)c1,5%,-5%,26%,56%,3%
COc1ccc(NS(=O)(=O)c2ccc(-c3cnc(C4CC4)o3)cc2)cc1Cl,x,x,x,x,7%
SMILES,NS1 function inh,AMA1-RON2 inh,Pf growth 96h,Pf growth 48h,Sm TGR block
CC(C)(C)OC(=O)[C@H]1[C@H](c2ccc([N+](=O)[O-])cc2)C2(C(=O)c3ccccc3C2=O)C2c3ccccc3C=NN21 (some centres undefined),1%,-19%,1.9µM*,13µM*,-16%
CC[C@@]12C(=O)N(c3cccc(Br)c3)C(=O)N1[C@H](c1ccc(F)cc1)[C@@H]1C(=O)N(C3CCCCC3)C(=O)[C@@H]12,x,-3%,u,u,0%
Cc1ccc(CNC(=O)Nc2ccc(F)cc2)n1C,9%,10%,5%,28%,14µM*
CCOc1ccccc1C(=O)N[C@H](C(=O)OCc1cc([N+](=O)[O-])cc2c1OCOC2)C(C)C,10%,u,u,13µM*,-4%
Cc1onc(-c2ccccc2)c1C(=O)Nc1cccc(OC(C)C)c1,-17%,-16%,13µM*,-6%,-1%
COC(=O)c1c(C)oc(C)c1S(=O)(=O)N(C)C1CCCCC1,-2%,8%,-7%,-1%,45µM*
CC[C@@H](C)C(NC(=O)OC(C)(C)C)c1cn([C@@H](Cc2cc3ccccc3[nH]2)C(=O)N2CCN(C(=O)OC(C)(C)C)CC2)nn1 (some centres undefined),5%,-2%,3.7µM*,u,-18%
O=C(O)c1cc(-c2ccc3c(c2)OCO3)nc2ccccc12,-9%,-3%,8.3µM*,x,0%[11.4 µM]
COC(=O)c1cc2ccccc2c(-c2c(O)ccc3ccccc23)c1O,-11%,-16%,u,9.3µM*,-2%
O=C(Cn1c(-c2cccs2)cc2ccccc21)N1CCN(c2ccccc2F)CC1,x,x,x,x,-1%
CCOc1ccc(-n2c(-c3cccs3)nc3ccccc3c2=O)cc1,0%,-5%,9.3µM*,1%,29%
O=C(O)c1cccc(N2C(=O)c3cccc4cccc(c34)C2=O)c1,12%,7%,-18%,-3%,2%
Nc1ccccc1C#CC(=O)c1ccccc1,-68%,0%,3%,u,0.5µM*
CCCNC(=O)CN(C)S(=O)(=O)c1c(C)cc(C)cc1C,-7%,-6%,10µM*,7.4µM*,-21%
CC(Sc1nc2ccccc2c(=O)n1CC1CCCO1)C(=O)N(C)c1ccccc1 (centres undefined),x,-10%,u,u,-16%
CN(C)c1ccc(/C=C/C=C/c2sc3ccccc3[n+]2C)cc1,-65%,-26%,41%,16%,-32%
Cc1ccc(S(=O)(=O)N2CCOCC2)cc1NC(=O)COC(=O)COc1ccc(C#N)cc1,x,-10%,x,x,x
Fc1ccccc1C1c2[nH]c3ccccc3c2CCN1Cc1ccoc1 (centres undefined),-1%,-20%,-24%,u,-25%[57.1 µM]
COc1cc(OC)c(N(C)S(=O)(=O)c2cccc(C(=O)NC3=NCCS3)c2)cc1Cl,8%,93%,u,10µM*,-3%
COC(=O)c1cc2sc(C)cc2n1CC(=O)Nc1ccc(C)cc1Cl,x,x,x,x,6%
O=C1c2ccccc2-c2onc3c(N4CCN(CCO)CC4)cc(N4CCN(C(=O)c5ccco5)CC4)c1c23,4%,14µM*,u,u,3.5µM*
CCN(CC)c1ccc(NC(=O)c2ccc3c(c2)OCO3)cc1,3%,7%,u,-3%,6%
